# Assay results from article PMC7862700, “An all-to-all approach to the identification of sequence-specific readers for epigenetic DNA modifications on cytosine”.
# Key:
# Test in all cases: DAPPL (digital affinity profiling via proximity ligation, sequencing); 10 mM Tris-HCl pH 7.5, 50 mM NaCl, 1 mM DTT, 4% glycerol, room temperature, 30 min; GST-TFs on glutathione beads, 16-mer random dsDNA library, 0.1% formaldehyde crosslink after washing; high values mean tight binding
# Conditions in all cases: protein: recombinant; tags: N-terminal GST; dsDNA, one strand shown
# FEV = target: T1, FEV (Homo sapiens, UniProt Q99581 1-238)
# T1 sequence: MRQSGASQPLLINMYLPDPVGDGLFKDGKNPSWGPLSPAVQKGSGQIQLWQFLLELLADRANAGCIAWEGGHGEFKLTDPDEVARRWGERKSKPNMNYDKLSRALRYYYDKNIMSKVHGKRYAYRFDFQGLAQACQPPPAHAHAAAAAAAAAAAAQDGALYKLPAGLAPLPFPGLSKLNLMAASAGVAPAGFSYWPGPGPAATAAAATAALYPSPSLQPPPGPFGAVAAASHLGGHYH
# Outline: (§1)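 Sequencing on an Illumina NextSeq500 followed washing, crosslinking with 0.1% formaldehyde, proximity ligation (BsaI/T4 ligase, 1 h, 37 °C) and PCR amplification of pools that had been incubated for 30 min at room temperature with 200 nmole of a random double-stranded 16-mer DNA library in Tris/NaCl/DTT/glycerol buffer. Each pool held DNA-barcoded human transcription factors, expressed in yeast as GST fusions and captured on glutathione beads, plus a tag-only sample. Binding signal is a hexamer's read frequency for a factor divided by its frequency in the tag-only sample.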
# ETV5 = ETV5 (Homo sapiens, UniProt P41161 1-510)
# Sequence of ETV5 (P41161 whole entry): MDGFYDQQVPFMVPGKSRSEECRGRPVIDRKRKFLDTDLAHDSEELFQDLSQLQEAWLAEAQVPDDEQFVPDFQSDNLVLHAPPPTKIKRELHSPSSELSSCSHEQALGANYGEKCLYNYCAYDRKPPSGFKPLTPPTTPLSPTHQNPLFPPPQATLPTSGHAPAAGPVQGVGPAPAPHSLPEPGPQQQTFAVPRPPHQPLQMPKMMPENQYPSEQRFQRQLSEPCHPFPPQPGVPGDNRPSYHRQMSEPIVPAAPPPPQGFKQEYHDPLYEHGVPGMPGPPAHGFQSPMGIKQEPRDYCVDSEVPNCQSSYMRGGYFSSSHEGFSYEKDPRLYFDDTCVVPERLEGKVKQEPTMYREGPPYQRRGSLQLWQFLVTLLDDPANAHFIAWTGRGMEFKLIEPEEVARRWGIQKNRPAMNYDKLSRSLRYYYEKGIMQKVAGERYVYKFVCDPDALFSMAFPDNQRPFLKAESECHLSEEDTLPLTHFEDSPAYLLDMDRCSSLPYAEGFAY
# Outline: as §1
# SPIC = target: T2, SPIC (Homo sapiens, UniProt Q8N5J4 1-248)
# T2 sequence: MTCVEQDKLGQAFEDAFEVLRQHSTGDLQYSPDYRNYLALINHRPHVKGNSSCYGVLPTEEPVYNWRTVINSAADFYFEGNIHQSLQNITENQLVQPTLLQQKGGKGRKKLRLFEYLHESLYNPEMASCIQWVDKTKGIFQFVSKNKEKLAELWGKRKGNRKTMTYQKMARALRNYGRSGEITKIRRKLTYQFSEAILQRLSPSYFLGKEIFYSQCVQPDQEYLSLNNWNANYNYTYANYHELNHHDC
# Outline: as §1
# ELF4 = ELF4 (Homo sapiens, UniProt Q99607 1-663)
# Sequence of ELF4 (Q99607 whole entry): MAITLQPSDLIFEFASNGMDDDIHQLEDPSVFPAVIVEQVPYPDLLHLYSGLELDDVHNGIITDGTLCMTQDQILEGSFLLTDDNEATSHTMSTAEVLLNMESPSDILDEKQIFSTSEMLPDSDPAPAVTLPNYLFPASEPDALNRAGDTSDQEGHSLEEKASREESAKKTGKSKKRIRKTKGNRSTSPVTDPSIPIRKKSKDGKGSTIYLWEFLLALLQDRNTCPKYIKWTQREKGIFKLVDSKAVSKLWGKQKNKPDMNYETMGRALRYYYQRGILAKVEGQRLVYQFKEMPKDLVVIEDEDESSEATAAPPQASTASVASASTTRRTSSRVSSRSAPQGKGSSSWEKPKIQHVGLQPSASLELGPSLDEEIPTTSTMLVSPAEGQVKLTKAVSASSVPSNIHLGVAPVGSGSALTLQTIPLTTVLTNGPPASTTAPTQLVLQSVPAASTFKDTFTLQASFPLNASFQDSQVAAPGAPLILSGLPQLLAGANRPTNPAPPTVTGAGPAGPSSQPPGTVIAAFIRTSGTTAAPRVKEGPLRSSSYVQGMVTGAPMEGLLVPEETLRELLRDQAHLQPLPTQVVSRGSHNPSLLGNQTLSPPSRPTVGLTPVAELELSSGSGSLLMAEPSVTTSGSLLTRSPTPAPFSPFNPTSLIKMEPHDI
# Outline: as §1
# ELK4 = target: T3, ELK4 (Homo sapiens, UniProt P28324-2 1-405)
# T3 sequence: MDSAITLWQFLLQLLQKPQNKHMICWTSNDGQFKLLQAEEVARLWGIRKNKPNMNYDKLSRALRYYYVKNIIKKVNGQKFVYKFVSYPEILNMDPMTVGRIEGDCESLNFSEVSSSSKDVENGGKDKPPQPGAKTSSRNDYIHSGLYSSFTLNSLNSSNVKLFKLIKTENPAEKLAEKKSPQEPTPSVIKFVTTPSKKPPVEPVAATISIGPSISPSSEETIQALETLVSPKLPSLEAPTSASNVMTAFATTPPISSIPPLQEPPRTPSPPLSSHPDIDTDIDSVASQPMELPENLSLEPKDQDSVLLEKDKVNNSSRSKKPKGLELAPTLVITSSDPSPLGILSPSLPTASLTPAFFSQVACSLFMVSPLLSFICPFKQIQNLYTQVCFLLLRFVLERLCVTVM
# Outline: as §1
# ETV2 = target: T4, ETV2 (Homo sapiens, UniProt O00321 1-342)
# T4 sequence: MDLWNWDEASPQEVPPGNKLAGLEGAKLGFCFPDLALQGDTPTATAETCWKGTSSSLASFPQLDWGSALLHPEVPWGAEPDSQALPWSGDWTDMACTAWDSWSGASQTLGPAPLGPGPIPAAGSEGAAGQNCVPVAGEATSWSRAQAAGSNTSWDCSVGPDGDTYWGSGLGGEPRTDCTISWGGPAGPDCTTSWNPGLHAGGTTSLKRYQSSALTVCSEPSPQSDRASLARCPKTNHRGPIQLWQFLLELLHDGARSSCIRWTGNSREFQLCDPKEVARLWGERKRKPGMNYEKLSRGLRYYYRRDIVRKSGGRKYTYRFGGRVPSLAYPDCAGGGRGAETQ
# Outline: as §1
# ETV1 = ETV1 (Homo sapiens, UniProt P50549 1-477)
# Sequence of ETV1 (P50549 whole entry): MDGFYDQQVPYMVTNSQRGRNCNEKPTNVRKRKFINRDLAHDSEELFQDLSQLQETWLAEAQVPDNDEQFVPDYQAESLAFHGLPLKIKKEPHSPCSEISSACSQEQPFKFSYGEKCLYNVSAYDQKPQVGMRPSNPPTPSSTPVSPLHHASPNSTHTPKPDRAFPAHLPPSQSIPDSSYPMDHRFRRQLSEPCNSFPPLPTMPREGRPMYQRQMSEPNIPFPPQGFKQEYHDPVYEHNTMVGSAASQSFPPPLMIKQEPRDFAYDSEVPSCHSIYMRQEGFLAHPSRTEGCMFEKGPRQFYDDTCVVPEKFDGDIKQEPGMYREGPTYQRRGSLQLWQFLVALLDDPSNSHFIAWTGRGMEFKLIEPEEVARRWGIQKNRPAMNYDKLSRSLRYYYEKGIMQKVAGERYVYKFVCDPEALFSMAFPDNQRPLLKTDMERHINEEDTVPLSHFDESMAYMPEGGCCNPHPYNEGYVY
# Outline: as §1
# ERF = target: T5, ERF (Homo sapiens, UniProt P50548 1-548)
# T5 sequence: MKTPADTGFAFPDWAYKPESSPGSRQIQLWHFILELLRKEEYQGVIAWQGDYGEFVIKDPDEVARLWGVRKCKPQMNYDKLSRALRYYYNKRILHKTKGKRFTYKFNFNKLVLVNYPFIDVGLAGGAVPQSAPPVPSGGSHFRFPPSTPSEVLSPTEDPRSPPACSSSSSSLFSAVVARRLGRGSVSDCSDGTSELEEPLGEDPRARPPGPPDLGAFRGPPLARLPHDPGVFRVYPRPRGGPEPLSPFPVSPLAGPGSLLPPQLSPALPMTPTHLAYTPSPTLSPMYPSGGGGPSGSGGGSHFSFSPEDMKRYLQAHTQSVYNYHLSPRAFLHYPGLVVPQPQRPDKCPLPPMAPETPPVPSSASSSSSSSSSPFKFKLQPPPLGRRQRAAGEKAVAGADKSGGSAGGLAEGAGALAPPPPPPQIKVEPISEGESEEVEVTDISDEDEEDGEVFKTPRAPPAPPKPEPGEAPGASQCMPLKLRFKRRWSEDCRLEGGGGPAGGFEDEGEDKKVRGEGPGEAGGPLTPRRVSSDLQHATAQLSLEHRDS
# Outline: as §1
# ETV3L = target: T6, ETV3L (Homo sapiens, UniProt Q6ZN32 1-361)
# T6 sequence: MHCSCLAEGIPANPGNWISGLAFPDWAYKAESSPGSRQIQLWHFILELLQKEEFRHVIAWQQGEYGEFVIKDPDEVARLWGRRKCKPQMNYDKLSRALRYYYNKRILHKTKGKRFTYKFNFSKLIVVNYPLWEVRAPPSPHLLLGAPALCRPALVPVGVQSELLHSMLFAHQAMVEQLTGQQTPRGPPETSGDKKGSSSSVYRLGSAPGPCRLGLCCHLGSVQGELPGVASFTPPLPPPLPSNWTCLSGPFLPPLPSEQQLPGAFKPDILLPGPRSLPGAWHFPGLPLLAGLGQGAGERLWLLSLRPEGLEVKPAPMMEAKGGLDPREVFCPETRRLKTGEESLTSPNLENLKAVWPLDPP
# Outline: as §1
# ETS2 = target: T7, ETS2 (Homo sapiens, UniProt P15036 1-469)
# T7 sequence: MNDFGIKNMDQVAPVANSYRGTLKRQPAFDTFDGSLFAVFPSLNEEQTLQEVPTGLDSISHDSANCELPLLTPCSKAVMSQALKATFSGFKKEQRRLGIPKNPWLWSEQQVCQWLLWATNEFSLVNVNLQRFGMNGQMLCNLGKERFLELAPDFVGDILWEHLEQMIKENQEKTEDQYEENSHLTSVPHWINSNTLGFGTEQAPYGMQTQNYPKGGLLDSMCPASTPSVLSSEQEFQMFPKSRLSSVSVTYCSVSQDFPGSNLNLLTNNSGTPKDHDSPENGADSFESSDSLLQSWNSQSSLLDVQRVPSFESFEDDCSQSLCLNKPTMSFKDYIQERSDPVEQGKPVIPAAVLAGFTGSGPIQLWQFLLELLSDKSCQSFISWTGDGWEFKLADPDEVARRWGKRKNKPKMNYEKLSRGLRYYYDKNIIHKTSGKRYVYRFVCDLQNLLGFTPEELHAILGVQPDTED
# Outline: as §1
# SPDEF = target: T8, SPDEF (Homo sapiens, UniProt O95238 1-335)
# T8 sequence: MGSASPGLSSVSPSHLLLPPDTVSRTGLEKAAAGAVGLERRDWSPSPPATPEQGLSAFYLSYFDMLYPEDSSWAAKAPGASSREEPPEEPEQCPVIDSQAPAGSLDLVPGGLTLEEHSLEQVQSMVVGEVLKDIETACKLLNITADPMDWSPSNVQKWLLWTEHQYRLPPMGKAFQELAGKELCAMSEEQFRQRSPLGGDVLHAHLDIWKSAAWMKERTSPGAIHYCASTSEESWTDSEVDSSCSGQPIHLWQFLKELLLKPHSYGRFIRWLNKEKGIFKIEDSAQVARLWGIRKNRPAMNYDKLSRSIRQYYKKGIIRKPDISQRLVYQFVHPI
# Outline: as §1
# ETV7 = target: T9, ETV7 (Homo sapiens, UniProt Q9Y603 1-341)
# T9 sequence: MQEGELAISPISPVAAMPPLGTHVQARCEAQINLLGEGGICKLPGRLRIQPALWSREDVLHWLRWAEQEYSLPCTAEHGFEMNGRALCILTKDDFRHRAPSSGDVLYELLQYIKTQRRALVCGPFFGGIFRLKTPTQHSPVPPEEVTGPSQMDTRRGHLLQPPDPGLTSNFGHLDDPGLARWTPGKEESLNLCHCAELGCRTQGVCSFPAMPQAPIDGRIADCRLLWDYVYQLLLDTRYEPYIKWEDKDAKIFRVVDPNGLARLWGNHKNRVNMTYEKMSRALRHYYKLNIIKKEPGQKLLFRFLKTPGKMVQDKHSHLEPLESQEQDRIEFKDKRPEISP
# Outline: as §1
# ETV3 = target: T10, ETV3 (Homo sapiens, UniProt P41162-2 1-143)
# T10 sequence: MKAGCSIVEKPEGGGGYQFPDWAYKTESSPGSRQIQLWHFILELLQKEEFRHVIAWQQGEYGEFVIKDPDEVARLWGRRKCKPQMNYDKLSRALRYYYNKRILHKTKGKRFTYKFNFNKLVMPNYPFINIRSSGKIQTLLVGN
# Outline: as §1
# ETV6 = ETV6 (Homo sapiens, UniProt P41212 1-452)
# Sequence of ETV6 (P41212 whole entry): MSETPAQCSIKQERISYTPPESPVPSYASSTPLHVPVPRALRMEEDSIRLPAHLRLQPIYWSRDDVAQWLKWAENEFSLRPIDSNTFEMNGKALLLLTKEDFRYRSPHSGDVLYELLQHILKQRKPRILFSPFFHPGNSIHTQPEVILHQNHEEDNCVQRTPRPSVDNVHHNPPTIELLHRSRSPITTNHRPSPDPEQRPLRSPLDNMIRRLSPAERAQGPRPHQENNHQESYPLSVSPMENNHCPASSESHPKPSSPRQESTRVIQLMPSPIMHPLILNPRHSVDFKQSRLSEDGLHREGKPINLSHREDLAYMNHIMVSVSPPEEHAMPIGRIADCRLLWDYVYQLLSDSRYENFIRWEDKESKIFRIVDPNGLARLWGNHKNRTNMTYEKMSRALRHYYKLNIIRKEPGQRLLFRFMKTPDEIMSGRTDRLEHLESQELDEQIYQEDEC
# Outline: as §1
# ELF3 = target: T11, ELF3 (Homo sapiens, UniProt P78545 1-371)
# T11 sequence: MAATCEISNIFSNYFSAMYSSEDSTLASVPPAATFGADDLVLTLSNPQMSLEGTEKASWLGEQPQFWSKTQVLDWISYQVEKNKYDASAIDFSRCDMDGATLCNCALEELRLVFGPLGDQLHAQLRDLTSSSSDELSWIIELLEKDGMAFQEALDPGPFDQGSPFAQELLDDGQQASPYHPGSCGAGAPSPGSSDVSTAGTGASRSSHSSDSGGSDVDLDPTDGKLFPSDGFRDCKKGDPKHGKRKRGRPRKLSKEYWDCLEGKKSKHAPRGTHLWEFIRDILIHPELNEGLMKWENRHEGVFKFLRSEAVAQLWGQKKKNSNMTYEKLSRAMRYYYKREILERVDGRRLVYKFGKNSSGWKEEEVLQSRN
# Outline: as §1
# CRX = CRX (Homo sapiens, UniProt O43186 1-299)
# Sequence of CRX (O43186 whole entry): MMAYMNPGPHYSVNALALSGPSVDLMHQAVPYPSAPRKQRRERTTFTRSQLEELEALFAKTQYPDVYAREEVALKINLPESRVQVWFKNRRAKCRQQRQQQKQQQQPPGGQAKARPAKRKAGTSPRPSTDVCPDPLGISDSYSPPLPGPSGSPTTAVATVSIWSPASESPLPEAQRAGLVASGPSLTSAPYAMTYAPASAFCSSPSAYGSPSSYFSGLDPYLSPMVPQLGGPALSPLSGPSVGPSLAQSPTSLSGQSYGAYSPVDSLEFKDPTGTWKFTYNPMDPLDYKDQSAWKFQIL
# Outline: as §1
# ELF5 = target: T12, ELF5 (Homo sapiens, UniProt Q9UKW6-2 1-255)
# T12 sequence: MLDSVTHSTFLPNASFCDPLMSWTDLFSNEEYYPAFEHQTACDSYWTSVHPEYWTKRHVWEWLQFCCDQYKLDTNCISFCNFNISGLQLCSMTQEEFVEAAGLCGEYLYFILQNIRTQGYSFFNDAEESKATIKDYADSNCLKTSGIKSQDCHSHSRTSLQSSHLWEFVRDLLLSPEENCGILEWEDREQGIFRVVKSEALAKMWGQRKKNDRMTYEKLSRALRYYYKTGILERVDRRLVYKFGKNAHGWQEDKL
# Outline: as §1
Sequence,binding signal (FEV),binding signal (ETV5),binding signal (SPIC),binding signal (ELF4),binding signal (ELK4),binding signal (ETV2),binding signal (ETV1),binding signal (ERF),binding signal (ETV3L),binding signal (ETS2),binding signal (SPDEF),binding signal (ETV7),binding signal (ETV3),binding signal (ETV6),binding signal (ELF3),binding signal (CRX),binding signal (ELF5)
CAACCA,"1.12 fold enrichment (6-mer frequency, TF over GST control)","1.13 fold enrichment (6-mer frequency, TF over GST control)","1.02 fold enrichment (6-mer frequency, TF over GST control)","1.11 fold enrichment (6-mer frequency, TF over GST control)","1.07 fold enrichment (6-mer frequency, TF over GST control)","1.09 fold enrichment (6-mer frequency, TF over GST control)","1.09 fold enrichment (6-mer frequency, TF over GST control)","1.14 fold enrichment (6-mer frequency, TF over GST control)","1.05 fold enrichment (6-mer frequency, TF over GST control)","1.1 fold enrichment (6-mer frequency, TF over GST control)","1.09 fold enrichment (6-mer frequency, TF over GST control)","1.04 fold enrichment (6-mer frequency, TF over GST control)","1.1 fold enrichment (6-mer frequency, TF over GST control)","1.03 fold enrichment (6-mer frequency, TF over GST control)",,,
CCCCGC,"1.14 fold enrichment (6-mer frequency, TF over GST control)","1.18 fold enrichment (6-mer frequency, TF over GST control)","1.34 fold enrichment (6-mer frequency, TF over GST control)","1.24 fold enrichment (6-mer frequency, TF over GST control)","1.36 fold enrichment (6-mer frequency, TF over GST control)",,"1.17 fold enrichment (6-mer frequency, TF over GST control)","1.11 fold enrichment (6-mer frequency, TF over GST control)","1.23 fold enrichment (6-mer frequency, TF over GST control)","1.14 fold enrichment (6-mer frequency, TF over GST control)","1.06 fold enrichment (6-mer frequency, TF over GST control)","1.19 fold enrichment (6-mer frequency, TF over GST control)","1.14 fold enrichment (6-mer frequency, TF over GST control)","1.16 fold enrichment (6-mer frequency, TF over GST control)","1.29 fold enrichment (6-mer frequency, TF over GST control)","1.01 fold enrichment (6-mer frequency, TF over GST control)","1.07 fold enrichment (6-mer frequency, TF over GST control)"
